From PubChem BioAssay (NCI)
The panel holds about 83,000 compounds, 20% with a hit somewhere; the sample as a whole holds those more often.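 Cells were grown in 96-well plates and exposed to the test compound at a single concentration for 48 hours; results are reported as percent growth, with values below 10 considered active.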 Unmarked numbers belong to inactive results. The source made the active and inactive calls.

What was measured:
Experiment in all cases: NCI-60 one-dose screen, 48 h (100 = growth as untreated, 0 = no growth, -100 = all killed)
Conditions in all cases: 10 µM unless noted
[1] = test system: SK-MEL-2 melanoma
[2] = test system: EKVX NSCLC
[3] = test system: SN12C renal
[4] = test system: UO-31 renal
[5] = test system: TK-10 renal
[6] = test system: ACHN renal
[7] = test system: CAKI-1 renal
[8] = test system: A498 renal
[9] = test system: CCRF-CEM leukemia
[10] = test system: MOLT-4 leukemia
[11] = test system: SR leukemia
[12] = test system: RPMI-8226 leukemia
[13] = test system: OVCAR-8 ovarian
[14] = test system: OVCAR-5 ovarian
[15] = test system: OVCAR-4 ovarian
[16] = test system: SK-OV-3 ovarian
[17] = test system: IGROV1 ovarian
[18] = test system: OVCAR-3 ovarian
[19] = test system: HS 578T breast
[20] = test system: NCI/ADR-RES ovarian

SMILES | growth [1] | growth [2] | growth [3] | growth [4] | growth [5] | growth [6] | growth [7] | growth [8] | growth [9] | growth [10] | growth [11] | growth [12] | growth [13] | growth [14] | growth [15] | growth [16] | growth [17] | growth [18] | growth [19] | growth [20]
COc1nc2ccccc2cc1/C=C1/C=C(c2ccccc2)NC1=O | 19% | 52.5% | 40.6% | 41.2% | 87.5% | 40.9% | 31.9% | 35.9% | 41.1% | 21.5% | 20% | 53.7% | 44.8% | 85.4% | 65% | 50.3% | 39% | 17.2% | 25.8% | 32.8%
c1ccc2c(-c3cnn4cc(-c5ccc(N6CCNCC6)cc5)cnc34)ccnc2c1 | -59.2% (active) | -37.3% (active) | -75.5% (active) | -93.4% (active) | -74.8% (active) | -99.3% (active) | -99.6% (active) | -87% (active) | -48.2% (active) | -28.7% (active) | -19.1% (active) | -52.8% (active) | -46.9% (active) | -85.3% (active) | -65.8% (active) | -86.4% (active) | -79.7% (active) | -83.2% (active) | -68.7% (active) | -42.5% (active)
COc1ccc(-c2ccc(-c3ccc(C(=N)N)o3)o2)cc1 | 54% | 58.4% | -23.9% (active) | 45.5% | 61.9% | 41.6% | 34.4% | 9.73% (active) | 5.45% (active) | 27.7% | -4.13% (active) | 14.3% | 28.9% | 38.4% | 58.8% | 35.8% | 57.1% | -27.8% (active) | 56.2% | 14.4%
CS(=O)(=O)c1ccc(/C(=N/NC(N)=S)c2ccc(F)cc2)cc1 | 112% | 92.5% | 96.5% | 71.1% | 115% | 100% | 94.7% | 82.2% | 92.9% | 103% | 103% | 99.5% | 103% | 104% | 104% | 112% | 101% | 108% | 102% | 102%
C=CC(=O)Nc1ccc2ncnc(Nc3cccc(NS(=O)(=O)CCC)c3Cl)c2c1 | 51.9% | 51.8% | 22.9% | 19.2% | 11.3% | 29.3% | 22.6% | -14.3% (active) | 50.2% | 67.3% | 35.7% | 55.4% | 48.2% | 36.2% | 66.8% | 19.6% | 18.5% | 12.7% | 20.6% | 83.4%
CSc1nc(CC(C)C)c(C#N)c(=O)n1C | 85.8% | 64.3% | 29.1% | 38.9% | 34.2% | 55.6% | 56.8% | 47% | 49.2% | 46.1% | 47.4% | 64.5% | 77.1% | 74.7% | 52.4% | 87.7% | 71.8% | 61.3% | 58.4% | 72.5%
CCOC(=O)c1c(C)nc2c(c1N)C(=O)C(=O)N2CCc1ccc(OC)c(OC)c1 | 75.5% | 57.6% | 89.1% | 57.5% | 70.8% | 74% | 60.2% | 55.5% | 75.1% | 57.3% | 35.9% | 42.7% | 77.9% | 94.9% | 54.8% | 76.6% | 74% | 61.5% | 89% | 41.9%
CC/C(=C(/c1ccc(Cl)cc1)c1ccc(OCCN(CC)CC)cc1)c1ccc(OC)cc1 | 89.5% | 62.2% | 67.5% | 67.5% | 64.9% | 79.4% | 77% | 104% | 24.3% | 19.7% | -26% (active) | -21.4% (active) | 60.4% | 61.5% | 70% | 89.8% | 60.4% | 65.8% | 81.5% | 69.7%
CCCCCCCCCCCCCC[n+]1ccc2c(C)c3c(c(C)c2c1)c1cc(O)ccc1n3CC | -81.6% (active) | -34.5% (active) | -74.9% (active) | -1.41% (active) | -46.6% (active) | -25.3% (active) | 31.4% | -19.8% (active) | -16% (active) | -44.5% (active) | -52.5% (active) | -51.5% (active) | -43.4% (active) | -60.9% (active) | -59.8% (active) | -19% (active) | -75.6% (active) | -95.3% (active) | -41.3% (active) | 59.9%
C#Cc1c(I)n(C2OC(CO[Si](C)(C)C(C)(C)C)C3OC(C)(C)OC32)c(=O)[nH]c1=O (stereo not given) | 59.9% | 96.7% | 89.7% | -77.3% (active) | -62.3% (active) | 49.7% | 74.2% | 102% | -29.7% (active) | -25.5% (active) | -41.8% (active) | -66.8% (active) | 97.8% | 91.9% | 88.9% | 107% | 36.6% | -40.2% (active) | 5.41% (active) | 89.6%
COC(=O)c1cc(-c2cc(OC)c(OC)c(OC)c2)[nH]c1N/N=C/c1c(Cl)cccc1Cl | -21.2% (active) | 64.4% | 40.6% | 40.9% | -47.6% (active) | 10.1% | 7.04% (active) | -63.6% (active) | 35.6% | 33.2% | -17.6% (active) | 18.4% | 5.44% (active) | 22.7% | 5.08% (active) | 28.3% | -54.8% (active) | 9.29% (active) | -5.55% (active) | 6.82% (active)
COC(=O)[C@H](C)NC(=O)[C@@H]1CCCN1C(=O)CNC(=O)[C@H](C)N | 113% | 89.6% | 105% | 91.2% | 95.5% | 108% | 88.4% | 93.2% | 115% | 102% | 114% | 116% | 105% | 114% | 89.1% | 102% | 109% | 112% | 99.8% | 106%
O=C(CN1C(=O)c2ccccc2S1(=O)=O)Nc1nc(-c2cc3ccccc3oc2=O)cs1 | 107% | 102% | 97.2% | 91% | 137% | 103% | 100% | 98% | 104% | 110% | 109% | 108% | 101% | 106% | 110% | 106% | 99.1% | 113% | 96.6% | 103%
O=C(CN1C(=O)NC2NC(=O)NC21)N/N=C/c1cccc([N+](=O)[O-])c1 (stereo not given) | 113% | 102% | 96.5% | 88.4% | 106% | 104% | 85.8% | 95.8% | 106% | 106% | 110% | 110% | 111% | 105% | 105% | 108% | 103% | 108% | 107% | 101%
CC(=O)OCCOc1cc(Cl)c(Cl)cc1Cl | 89.9% | 78.4% | 102% | 89.1% | 106% | 103% | 96.5% | 82.8% | -63.4% (active) | 107% | 97.2% | 93.3% | 103% | 90.6% | 108% | 107% | 130% | 118% | 103% | 105%
